Assay results taken from PubChem BioAssay AID1060 (Emory University Molecular Libraries Screening Center, 2008).
Results with a measured potency or affinity are listed apart. The source made the active and inactive calls.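 Rule for the calls: active = fitted half-inhibition concentration at or below a set limit, with percent of control there at most 60; inactive = the rest.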

Molecular target: Estrogen receptor beta (Homo sapiens) (UniProt Q92731)
Assay: blockers of SRC-3 recruitment to ERβ – biochemical, ELISA, streptavidin-HRP readout, orthogonal assay, confirmation (AID 1060)
Details: ERbeta-SRC-3 coactivator binding ELISA; series mostly up to 50 µM

Sequence of Estrogen receptor beta (Homo sapiens) (Q92731 whole entry, looked up): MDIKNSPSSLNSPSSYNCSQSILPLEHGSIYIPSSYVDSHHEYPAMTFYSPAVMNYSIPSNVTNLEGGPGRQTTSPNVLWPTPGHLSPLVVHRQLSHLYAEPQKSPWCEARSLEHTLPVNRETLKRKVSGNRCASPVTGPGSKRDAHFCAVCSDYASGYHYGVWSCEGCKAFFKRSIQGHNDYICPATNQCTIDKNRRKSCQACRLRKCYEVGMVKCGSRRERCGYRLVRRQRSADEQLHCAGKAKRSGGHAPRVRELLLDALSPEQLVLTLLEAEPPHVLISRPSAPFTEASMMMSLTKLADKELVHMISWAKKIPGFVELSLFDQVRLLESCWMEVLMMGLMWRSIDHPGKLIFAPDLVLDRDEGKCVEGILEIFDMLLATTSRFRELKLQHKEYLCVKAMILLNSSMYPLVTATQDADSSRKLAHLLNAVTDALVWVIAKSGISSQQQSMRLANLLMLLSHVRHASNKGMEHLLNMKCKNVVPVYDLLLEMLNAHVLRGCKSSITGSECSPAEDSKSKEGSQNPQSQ

outcome, inactive:
Cc1ccc(C(=O)CSC2=C(C#N)C(c3ccco3)CC(=O)N2)c(C)c1 (stereo unspecified)
COc1ccc(CCNC(=O)c2ccc3nc(-c4ccco4)c(-c4ccco4)nc3c2)cc1OC
NC(=O)c1cccc2c1C(=O)N(C1CCCCC1)C2
CCC(=O)Nc1cccc(NC(C)=O)c1
CC1CC(C(F)(F)C(F)(F)F)n2nc(C(=O)O)cc2N1 (stereo unspecified)
COc1ccccc1-c1nnc2sc(-c3cnccn3)nn12
COc1ccc2nc(-c3ccco3)c(-c3ccco3)nc2c1
O=S(=O)(Nc1ncnc2sc3c(c12)CCC3)c1ccc2ccccc2c1
CSc1nc2c(c(=O)[nH]1)C(c1cccs1)C1=C(CCCC1=O)N2 (stereo unspecified)
CCc1cc(=O)[nH]c(SCC(=O)Nc2ccc(C(=O)OC)cc2)n1
CCCNCC1COc2ccccc2O1 (stereo unspecified)
COc1ccc2c(=O)c3c(=O)n(Cc4ccco4)c(-c4ccco4)nc3oc2c1
Cc1sc2ncnc(NCc3ccco3)c2c1C
Cc1cc(-c2csc(N)n2)c(C)n1C
CCC(=O)Nc1ccc(C(=O)Cn2nc(C(=O)O)c3ccccc3c2=O)cc1
Cc1cc(C)cc(OCC(=O)Nc2ccc(N3CCCC3)cc2)c1
